# Assay results published in PubChem BioAssay.
# Activity calls are given as the source filed them.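 The calls were made as follows, unless noted: active = fluorescence slope higher than the sample average by over 3 SD (cut at about -0.22 in these data, passing the limit was not always enough); inactive = the rest.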
# Assays:
# [1] = inhibitors of TNFa-induced NFkB p65 translocation, primary screen, imaging, HUVEC, MLSMR starter and 10KST1 sets (AID 438;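 active = inhibition above 20% together with a positive visual image hit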;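 also: compound added about 3h40 before a 20 min TNFalpha stimulation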;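 as to inhibition: signal is the nuclear over cytoplasmic p65 intensity ratio per well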); settings: HUVEC TNFa-induced p65 nuclear translocation; cell count: measured here: nuclei count (cytotoxicity indicator), at 2.08 µM; inhibition: at 2 µM, stronger effect = higher value, 0% TNFa-plus-vehicle, 100% no-TNFa wells
# [2] = inhibitors of E-selectin induction by TNFa, primary screen, imaging, HUVEC, immunofluorescence, MLSMR starter and 10KST1 sets (AID 487;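 active = visually confirmed hit in the image check and inhibition above 20%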;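 as to inhibition: signal is fraction of cell area covered by stained E-selectin grains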;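 as to nuclei count: 100% = median nuclei count of all wells on the same plate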); settings: HUVEC TNFalpha-induced E-selectin immunofluorescence imaging, at 2 µM; inhibition: stronger effect = higher value; nuclei count: measured here: cell number, toxicity
# [3] = DUSP6 inhibitors restoring Erk phosphorylation by chemical complementation, primary imaging in DUSP6-transfected HeLa (AID 609;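 active = compounds giving at least 50% inhibition in the cell-based MKP-3 phosphatase rescue imaging test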;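 as to inhibition: phospho-Erk level distribution per well compared with pooled transfected vehicle control wells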); settings: HeLa MKP-3 transfected, phospho-Erk imaging KS statistic, at 10 µM, cells stimulated with TPA for 15 min
# [4] = target: Dual specificity protein phosphatase 6 (Homo sapiens) (UniProt Q16828); assay: as above; settings: HeLa MKP-3 transfected, phospho-Erk imaging KS statistic; at 10 µM; stronger effect = higher value; cells stimulated with TPA for 15 min
# [5] = target: Voltage-gated potassium channel subunit beta-2 (Rattus norvegicus) (UniProt P62483); assay: KvBeta enzyme negative modulators, primary screen, biochemical, NADPH fluorescence (AID 622); settings: recombinant KvBeta, 4-cyanobenzaldehyde reduction, at 10 µM, stronger effect = higher value;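 also: slope of raw intensity against log time taken from 70 to 1610 s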
# [6] = target: Voltage-gated potassium channel subunit beta-2 (Rattus norvegicus) (UniProt P62483); assay: KvBeta positive modulators, primary screen, biochemical, NADPH fluorescence (AID 623;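 active = NADPH fluorescence slope more negative than the mean of all samples by about 3 SD, 99.7% confidence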;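 also: fluorescence intensity change per second fitted from 20 to 320 s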); settings: Recombinant KvBeta, NADPH fluorescence decrease slope, 10 min; at 10 µM; stronger effect = lower value
# [7] = target: Alpha-2C adrenergic receptor (Homo sapiens) (UniProt P18825); assay: modulators of alpha2C/GIRK thallium flux, primary screen, cell-based, HEK293 alpha2C/GIRK1/2 (AID 624;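 active = fluorescence slope after compound addition differing from the mean of all screened samples at 99.7% confidence, in either direction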;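 also: slope of fluorescence ratio to pre-addition baseline per second over 15 to 24 s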); settings: thallium flux BTC fluorescence, at 10 µM, actives lie on both sides
# [8] = inhibitors of Chlamydomonas gravitaxis, primary screen, whole organism, Chlamydomonas reinhardtii, WT vs cilia-less mutant, absorbance, 96-well (AID 463189;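 active = inhibition at or above 50% relative to wild type and mutant plate controls; inactive = inhibition below 50%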;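 also: 0% = wild type cc124 cells in DMSO and 100% = ciliumless bld1 mutant cells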); settings: OD600 absorbance, 2 days, at 10 µM, stronger effect = higher value
# [9] = measured here: cell density z-score
# [10] = measured here: nuclear c-Myc green intensity z-score
# [11] = measured here: nuclear pErk red intensity z-score, stronger effect = higher value
# Chain of Dual specificity protein phosphatase 6 (Homo sapiens) (Q16828 whole entry, looked up): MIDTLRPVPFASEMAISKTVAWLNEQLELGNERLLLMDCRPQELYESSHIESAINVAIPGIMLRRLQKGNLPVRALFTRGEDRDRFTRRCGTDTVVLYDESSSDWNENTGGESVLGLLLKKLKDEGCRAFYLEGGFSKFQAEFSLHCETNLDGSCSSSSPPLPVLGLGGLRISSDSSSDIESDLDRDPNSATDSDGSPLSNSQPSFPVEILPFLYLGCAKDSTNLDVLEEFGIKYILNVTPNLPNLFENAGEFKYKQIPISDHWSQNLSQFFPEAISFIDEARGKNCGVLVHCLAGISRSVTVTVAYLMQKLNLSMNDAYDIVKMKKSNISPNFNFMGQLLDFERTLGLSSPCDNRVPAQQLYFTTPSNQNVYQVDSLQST
# Chain of Alpha-2C adrenergic receptor (Homo sapiens) (P18825 whole entry, looked up): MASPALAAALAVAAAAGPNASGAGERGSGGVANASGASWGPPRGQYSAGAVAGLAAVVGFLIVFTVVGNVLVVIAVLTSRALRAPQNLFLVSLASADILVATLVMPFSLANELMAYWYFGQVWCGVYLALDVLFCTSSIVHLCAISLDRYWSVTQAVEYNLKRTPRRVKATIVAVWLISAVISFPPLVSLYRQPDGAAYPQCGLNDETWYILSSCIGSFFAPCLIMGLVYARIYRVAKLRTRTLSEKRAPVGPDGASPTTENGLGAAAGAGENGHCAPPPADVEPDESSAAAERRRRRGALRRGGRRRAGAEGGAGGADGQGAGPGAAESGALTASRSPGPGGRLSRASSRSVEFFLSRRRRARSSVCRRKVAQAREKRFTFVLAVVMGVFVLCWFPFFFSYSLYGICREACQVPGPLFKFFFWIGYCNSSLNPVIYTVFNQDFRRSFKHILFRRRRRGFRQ
# Chain of Voltage-gated potassium channel subunit beta-2 (Rattus norvegicus) (P62483 whole entry, looked up): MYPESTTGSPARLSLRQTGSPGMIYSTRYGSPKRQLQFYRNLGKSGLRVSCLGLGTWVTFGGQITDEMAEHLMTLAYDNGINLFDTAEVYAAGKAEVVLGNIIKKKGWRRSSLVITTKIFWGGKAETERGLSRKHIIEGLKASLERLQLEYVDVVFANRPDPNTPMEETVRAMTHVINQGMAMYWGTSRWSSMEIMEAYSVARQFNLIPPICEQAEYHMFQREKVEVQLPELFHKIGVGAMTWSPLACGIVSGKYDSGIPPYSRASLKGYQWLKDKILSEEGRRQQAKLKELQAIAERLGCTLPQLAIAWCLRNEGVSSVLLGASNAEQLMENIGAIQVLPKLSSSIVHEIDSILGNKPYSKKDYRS
Compound,cell count [1],inhibition [1],inhibition [2],nuclei count [2] [%],"z-score [3, 9]","z-score [3, 10]","z-score [3, 11]",inhibition [4],fluorescence slope [5],NADPH fluorescence slope [6],slope [7],inhibition [8]
CCO/C(C)=N/n1c2nc3ccccc3nc2c2c(=O)n(CC(C)C)c(C)nc21,369,1.4% (inactive),-12.8% (inactive),145,-0.809,0.23,0.00332,14% (inactive),-0.438 (inactive),-6e-05 (inactive),0.00351 (inactive),9.95% (inactive)
COCCN(CCOC)C(=O)C12CCC(C)(C(=O)C1)C2(C)C (stereo not given),237,-4.2% (inactive),17.3% (inactive),124,0.486,2.03,1.23,10.5% (inactive),-0.458 (inactive),-5.9e-05 (inactive),0.00572 (inactive),-24.6% (inactive)
CC1(C)CC(=O)C2=C(C1)Oc1nc3ccccc3cc1C2C(C#N)C#N (stereo not given),373,-3.7% (inactive),-108% (inactive),134,-0.147,-0.642,-1.04,-12.3% (inactive),-0.414 (inactive),-0.000128 (inactive),0.00783 (inactive),26.7% (inactive)
CC1(C)CC(NC(=O)C23CCC(C)(/C(=N/O)C2)C3(C)C)CC(C)(C)N1 (stereo not given),378,-8.3% (inactive),-45.2% (inactive),179,-1.2,0.0129,1.59,-14% (inactive),-0.399 (inactive),-0.000147 (inactive),0.00577 (inactive),-6.59% (inactive)
CCCSc1nc(C)c(CC(=O)O)c(=O)[nH]1,381,-7.9% (inactive),-71.2% (inactive),190,-2.53,0.0307,-0.67,1.75% (inactive),-0.45 (inactive),-0.00012 (inactive),0.00515 (inactive),21.4% (inactive)
